Assay results taken from PubChem BioAssay (NCI).
About 79,000 compounds went through this panel and 15% of them were active in at least one assay; those are over-represented in the sample as a whole. Active and inactive are the calls of the source. Rule as the data show it: active = growth inhibition above about 70%; inactive = the rest.

experiment: NCI Yeast Anticancer Drug Screen. Data for the mec2-1 strain (AID 157); conditions: S. cerevisiae mec2-1 strain, at 50.0 µM, stronger effect = higher value
Method: Growth inhibition of yeast strains with defined genetic alterations is measured as a screen for potential anti-cancer activity. Selected strains with alterations in DNA damage repair or cell cycle control were exposed to compounds and growth inhibition was measured relative to vehicle treated controls. The strain used in this assay is mec2-1

Row | Compound | growth inhibition
1 | CCOC(=O)C(C#N)N=Nc1ccccc1 (stereo not given) | -7% (inactive)
2 | COc1ccc(C2NC(=O)c3ccccc3N2)c(OC)c1OC (stereo not given) | -20.5% (inactive)
3 | CC(C)CCCC(C)[C@H]1CC[C@H]2[C@@H]3CC[C@H]4C[C@@H](CCC=C(c5cc(Cl)c(O)c(C(=O)O)c5)c5cc(Cl)c(O)c(C(=O)O)c5)CC[C@]4(C)[C@H]3CC[C@]12C (stereo not given in full) (tested in a mixture with another compound) | 22.4% (inactive)
4 | Nc1ccccc1CCc1ccccc1N | -10.1% (inactive)
5 | CCOC(=O)c1c(N)sc2c1CCN(Cc1ccccc1)C2 | 17.8% (inactive)
6 | Nc1ccc2[nH]c(-c3ccccc3)cc(=O)c2c1 | -33.8% (inactive)
7 | O=C1OC(c2ccc(Cl)cc2)=N/C1=C\c1ccccc1 | -5.5% (inactive)
8 | CC(=O)Nc1ccc(/C=C/C(=O)c2ccc(Cl)cc2)cc1 | -4.65% (inactive)
9 | N#CCCOc1ccccc1 | -26% (inactive)
10 | C[n+]1ccccc1/C=C/c1cccc(O)c1 | -19.9% (inactive)
11 | Oc1ccccc1C=NCC1CCC(CN=Cc2ccccc2O)CC1 (stereo not given) | 13.1% (inactive)
12 | COC(=O)/C(=N\NC(=S)NN)C(C(=O)OC)C(=O)C(=O)Nc1cccc(C(F)(F)F)c1 (stereo not given) | 1.4% (inactive)
13 | CCCCCCCCCCCC(O)CCCCC (stereo not given) | -48.4% (inactive)
14 | O=c1oc(-c2cccc([N+](=O)[O-])c2)nc2ccccc12 | -10.2% (inactive)
15 | Clc1ccc(C2NN=C3c4ccccc4OCC32)cc1 (stereo not given) | -24.1% (inactive)
16 | CN(C)/C=C/C(=O)c1ccccc1[N+](=O)[O-] | -11.4% (inactive)
17 | C(=N\N=C\c1c[nH]c2ccccc12)/c1c[nH]c2ccccc12 | -21.9% (inactive)
18 | O=C(/C=C/C=C/c1ccccc1)c1ccc(Cl)cc1 | -27.4% (inactive)
19 | CC(=O)CC1CCCC(CC(C)=O)N1C (stereo not given) | -19.2% (inactive)
20 | Cc1ccc(/C=N/N2C(=O)c3ccccc3C2=O)cc1 | -43.1% (inactive)

Row | Compound | growth inhibition
21 | C/C(O)=C/c1nc2sc(C)c(C)c2c(=O)s1 | 9.35% (inactive)
22 | NNc1[nH]c(=S)[nH]c1C(N)=O | -8.5% (inactive)
23 | COc1cc([C@H]2OC[C@@H]3C(c4cc(OC)c5c(c4)OCO5)OC[C@H]23)cc(OC)c1OC (stereo not given in full) | -34.6% (inactive)
24 | COc1ccc(COC(=O)N=[N+]=[N-])cc1 | 3.85% (inactive)
25 | CCCCCCCC/C=C\CCCCCCCCOC(N)=O | -26.8% (inactive)
26 | C=C1C(=O)O[C@@H]2C[C@@]3(C)CC(=O)C=C(C)[C@@H]3C[C@H]12 | -7.15% (inactive)
27 | O=C(O)C1(c2ccc(Cl)cc2)CCCC1 | 8.75% (inactive)
28 | CCOC(=O)CN1C(=O)C(=O)c2ccccc21 | 5.3% (inactive)
29 | CC/C(=C\c1cccc([N+](=O)[O-])c1)C(=O)O | -25.6% (inactive)
30 | O=C1c2ccccc2-c2c1c1ccccc1c(=O)n2-c1cccnc1 | 6.95% (inactive)
31 | Cc1ccc(Cl)cc1NCN1C(=O)c2ccccc2C1=O | -2.4% (inactive)
32 | OCc1ccccc1OC1OC(CO)C(O)C(O)C1O (stereo not given) | 2.6% (inactive)
33 | C[C@]12CC[C@@H]3c4ccc(OS(N)(=O)=O)cc4CC[C@H]3[C@@H]1CCC2=O | 8.15% (inactive)
34 | Cc1nnc(SCC2=C(C(=O)O)N3C(=O)C(NC(=O)Cn4cnnn4)C3SC2)s1 (stereo not given) | 3.45% (inactive)
35 | Cc1ccc(CNc2cc(C)ccn2)cc1 | 23.9% (inactive)
36 | COc1cc(-c2nc(SC)nc3c2CCc2ccccc2-3)cc(OC)c1OC | -5.85% (inactive)
37 | O=C(NC(CO)C(O)c1ccc([N+](=O)[O-])cc1)C(Cl)Cl (stereo not given) | -35.6% (inactive)
38 | O=[N+]([O-])c1ccc(-n2[nH]nnc2=S)cc1 | -25% (inactive)
39 | NC(=O)C(=O)N/N=C/c1ccc2c(c1)CCC2 | -10.9% (inactive)
40 | C=CCn1c2c(c3ccccc3c1=O)C(=O)c1ccccc1-2 | -6.5% (inactive)
